# Values joined by “and” are separate entries in the source; they are usually repeats but may differ in a detail not shown here. Identical values can stand only once. Inconclusive results are not listed. A structure can be active in one record and inactive in another. Active and inactive are the calls of the source. Calls follow the shape of the dose curve; as a rule, active = well fitted activation curve with a large enough effect in the repeat runs; inconclusive = weak or mixed curves; inactive = no such curve, though single readings can be large or run the other way.
# Target: Nuclear receptor subfamily 1 group I member 2 (Homo sapiens) (UniProt O75469)
# Sequence (O75469 whole entry, looked up): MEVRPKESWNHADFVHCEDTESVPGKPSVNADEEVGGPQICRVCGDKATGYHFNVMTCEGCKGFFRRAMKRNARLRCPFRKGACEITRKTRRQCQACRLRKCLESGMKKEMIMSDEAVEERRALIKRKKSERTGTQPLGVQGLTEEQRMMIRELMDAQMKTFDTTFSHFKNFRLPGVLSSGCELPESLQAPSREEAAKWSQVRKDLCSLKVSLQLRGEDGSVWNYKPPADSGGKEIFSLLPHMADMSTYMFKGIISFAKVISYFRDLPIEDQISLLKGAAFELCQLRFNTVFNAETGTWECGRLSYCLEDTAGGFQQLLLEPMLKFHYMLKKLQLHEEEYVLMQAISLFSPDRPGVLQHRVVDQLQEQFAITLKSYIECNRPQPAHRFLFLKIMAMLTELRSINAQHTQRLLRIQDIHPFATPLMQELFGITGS
# Assay: Human pregnane X receptor (PXR) small molecule agonists, qHTS assay (AID 1346982); also: nearly all actives have a fitted effect of over 35% in size
# Settings: PXR-Luc HepG2, CYP3A4 luciferase reporter, 24 h; series mostly up to 92.4 µM; activation: at the top concentration
# Source text: National Center for Advancing Translational Sciences [NCATS]
# NIH Chemical Genomics Center [NCGC]
# U.S. Environmental Protection Agency [EPA]
# National Institutes of Environmental Health Sciences [NIEHS]
# National Toxicology Program [NTP]
# The human pregnane X receptor (hPXR) regulates the expression of several drug metabolizing enzymes and induction of these proteins is a major mechanism for developing drug resistance in cancer. One such key enzyme catalyzing the drug metabolism is cytochrome P450 3A4 (CYP3A4). Changes in CYP3A4 expression affect drug metabolism, thereby reducing the therapeutic efficacy and altering toxicological response to a drug and which finally causes adverse drug interaction. To screen Tox21 libraries for compounds that activate hPXR-mediated CYP3A4 gene expression, PXR-Luc HepG2 cells were used.
# PXR-Luc HepG2 cells were dispensed at 2,000 per well in 5uL of assay medium containing 5% charcoal-stripped FBS into white solid bottom 1536-well plates (Corning Life Sciences, Corning, NY) using a Multidrop Combi (Thermo Scientific, Waltham, MA) dispenser. The assay plates were incubated at 37 C and 5% CO2 for 5hr, and then 23nL of compounds dissolved in DMSO and positive control were transferred using a Pintool station (Wako, San Diego, CA). The assay plates were incubated at 37C and 5% CO2 for 24hr. For luciferase read, 4uL of ONE-Glo reagent (Promega Corporation, Madison, WI) was added to each well of the assay plates using Flying Reagent Dispenser (FRD, Aurora Discovery, San Diego, CA) and incubated the assay plates at room temperature for 30min. The luminescence signal was quantified using a ViewLux plate reader (Perkin Elmer, Shelton, CT).
# % is scaled to controls: 0 for no effect and ±100 for the full control effect; potency is read from the fitted curve at half-maximal effect.
SMILES,activation,Potency
O=C(O)c1cc(=O)c2ccccc2o1,-0.889% [at 42.5 µM] (inactive),–
Oc1ccccc1O,–,22 µM (active) and inactive
Cc1cc(C(C)(C)C)cc(C)c1CC1=NCCN1,32.3% [at 42.5 µM] (inactive),–
CN(C)Cc1ccccc1O,10.1% (inactive),–
C=CC(=O)OCCOC(=O)C=C,-1.08% (inactive),–
CC/C=C\CCCCCO,2.69% (inactive),–
CNC(=O)c1ccccc1Sc1ccc2c(/C=C/c3ccccn3)n[nH]c2c1,–,0.376 µM (active)
O=C(Nc1ccc2c(O)c(N=Nc3ccc(N=Nc4ccc(S(=O)(=O)O)cc4)cc3)c(S(=O)(=O)O)cc2c1)c1ccccc1,-8.44% (inactive),–
Cc1ccc(C(C)C)cc2c(C)ccc1-2,–,10.6 µM (active)
O=C(O)CCN(C1(C(=O)NO)CCCC1)S(=O)(=O)c1ccc(Oc2ccc(F)cc2)cc1,7.29% (inactive),–
C[C@@H](O)[C@H](N)C(=O)O,-12.7% [at 19 µM] (inactive),–
CN(C)CCN1CCN(c2cccc(Cl)c2)C1=O,3.2% [at 42.5 µM] (inactive),–
C=C(C)c1cccc(C(=C)C)c1,8.04% (inactive),–
CC(C)(c1cc(Br)c(OCC(Br)CBr)c(Br)c1)c1cc(Br)c(OCC(Br)CBr)c(Br)c1 (stereo not given),10.4% [at 42.5 µM] (inactive),–
Cc1cc(-c2ccc(N=Nc3cc(S(=O)(=O)O)c4ccccc4c3N)c(C)c2)ccc1N=Nc1cc(S(=O)(=O)O)c2ccccc2c1N,–,19.4 µM (active)
CC1(C)CC(O)CC(C)(C)N1,–,55.5 µM (active)
O[C@@H]([C@H](O)[C@H](O)CBr)[C@H](O)CBr,13.2% (inactive),–
C1CCC(SSC2CCCCC2)CC1,-7.88% (inactive),–
CCC(CC)C(C)CCOC(C)=O (stereo not given),-8.29% (inactive),–
CCc1cccc(CC)c1NC(=O)CN(CC(=O)O)CC(=O)O,-0.538% [at 42.5 µM] (inactive),–

SMILES,activation,Potency
O=C1CCc2cc(OCCCCc3nnnn3C3CCCCC3)ccc2N1,–,13.3 µM (active)
Cc1c(C)c2c(c(C)c1OC(=O)c1cccnc1)CC[C@@](C)(CCC[C@H](C)CCC[C@H](C)CCCC(C)C)O2,-11.5% [at 42.5 µM] (inactive),–
Oc1c(I)cc(Cl)c2cccnc12,–,24.3 µM (active) and 23.7 µM (active)
OC1CCCc2ccccc21 (stereo not given),15% (inactive),–
CCN(CC)c1ccc2c(-c3ccc(S(=O)(=O)O)cc3S(=O)(=O)[O-])c3ccc(=[N+](CC)CC)cc-3oc2c1,-12.9% (inactive),–
O=S(=O)(O)c1ccc(Nc2nc(Nc3ccc(/C=C/c4ccc(Nc5nc(Nc6ccc(S(=O)(=O)O)cc6)nc(N(CCO)CCO)n5)cc4S(=O)(=O)O)c(S(=O)(=O)O)c3)nc(N(CCO)CCO)n2)cc1,-1.97% [at 42.5 µM] (inactive),–
[Cu+],6.82% (inactive),–
C=CCCC(=O)/C=C/C1C(C)=CCCC1(C)C (stereo not given),–,27.3 µM (active)
CC1(C)[C@@H](O)CC[C@]2(C)[C@H]3C(=O)C=C4[C@@H]5C[C@@](C)(C(=O)O)CC[C@]5(C)CC[C@@]4(C)[C@]3(C)CC[C@@H]12,15.9% (inactive),–
CCO[Si](OCC)(OCC)OCC,-4.39% (inactive),–
O=c1oc2cc(O)ccc2c2oc3cc(O)ccc3c12,–,65.7 µM (active)
C[C@H]1NCc2cc(-c3ccc4c(=O)c(C(=O)O)cn(C5CC5)c4c3OC(F)F)ccc21,-6.61% [at 19 µM] (inactive),–
CCCCC(CC)COC(=O)CCCCC(=O)OCc1ccccc1 (stereo not given),26.5% (inactive),–
CCC(=O)OC(=O)CC,2.88% (inactive),–
CCN1C(=O)c2ccccc2C1Nc1ccc(OCCN2CCCCC2)cc1 (stereo not given),–,1.68 µM (active)
O=C(c1ccc(O)c(O)c1)c1ccc(O)cc1O,–,54.4 µM (active)
O=C(O)c1cc(N=Nc2ccc([N+](=O)[O-])cc2)ccc1O,–,0.301 µM (active)
CCCCCc1ccc(Cl)cc1,-5.28% (inactive),–
c1cnccn1,1.9% (inactive),–
CC(CCc1ccccc1)NCC(O)c1ccc(O)c(C(N)=O)c1 (stereo not given),–,17.2 µM (active)

# Reference: PubChem BioAssay (Tox21)
